Reference: PubChem BioAssay
Results filed as inconclusive are left out. Activity calls are given as the source filed them. Unless noted, no cut-off is given here; in the data, nearly all actives have AC50 up to about 26 µM.

How the values were obtained:
[1] = viability loss in pontine glioma line – cell-based, SU-DIPG-XVII, MIPE5.0, CellTiter-Glo, qHTS, dose response (AID 1347060); conditions: CellTiter-Glo ATP luminescence;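 for AC50: cells exposed to compound for 48 hours before viability readout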
[2] = viability loss in pontine glioma line – cell-based, SU-DIPG-XIII, MIPE5.0, CellTiter-Glo, qHTS, dose response (AID 1347064; cut-off not given, nearly all actives have AC50 up to about 23 µM;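 for AC50: cells exposed to compound for 48 hours before the viability read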); conditions: CellTiter-Glo ATP luminescence
[3] = viability loss in pontine glioma line – cell-based, SU-DIPG-XXV, MIPE5.0, CellTiter-Glo, qHTS, dose response (AID 1347065); conditions: CellTiter-Glo ATP luminescence;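 note: cells exposed to compound for 48 hours before ATP readout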
[4] = growth inhibition of DIPG cells – cell-based, MIPE4.0 library, CellTiter-Glo luminescence, qHTS (AID 1347066; cut-off not given, nearly all actives have AC50 up to about 30 µM;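 note: cells exposed to compound for 48 hours before readout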); conditions: SU-DIPG-VI viability, CellTiter-Glo ATP luminescence
[5] = JHH-DIPG-1 glioma cell viability, MIPE5.0 library, CellTiter-Glo luminescence, qHTS (AID 1347067); conditions: JHH-DIPG-1 glioma viability, CellTiter-Glo ATP luminescence;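 note: cells exposed to compound for 48 hours before readout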
[6] = growth inhibition of DIPG cells – cell-based, MIPE5.0 library, qHTS (AID 1347068; cut-off not given, nearly all actives have IC50 up to about 30 µM;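 for IC50: cells exposed to compound for 48 hours before viability readout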); conditions: SU-DIPG-XXV viability
[7] = viability loss with induced miR-34 in A549 – imaging, A549 dox-inducible miR-34, nuclei and caspase counts, primary screen (AID 1347080;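 active = compounds whose cell count with miR-34 switched on is under 0.7 times the count with it off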); conditions: A549 miR-34 inducible, Hoechst nuclei count, 48 h
[8] = MELAS cybrid and Rieske KO viability enhancers – cell-based, MELAS cybrids, Rieske KO mouse fibroblasts, CellTiter-Glo, primary screen (AID 1508586;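 active = mean z-score across replicates of 1.96 or higher in either the MELAS or the Rieske mutant cell line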;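 note: z relative to plate mean and SD of compound and empty wells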); conditions: low glucose
[9] = compounds altering HSF1 focus formation in cells – imaging, Selleck Cancer Library (AID 1347162; in the data active = plate-normalised HSF1 focus index below about 0.46); conditions: human cells, HSF1 nuclear foci imaging, at 10 µM; SSMD: measured here: HSF1 foci SSMD mean; cell count: measured here: cell number; plate-normalised HSF1 focus index: stronger effect = lower value
[10] = drug combination growth inhibition, ovarian cancer – cell-based, oncology-focused library, rucaparib conditional, profiling panel (AID 1508598;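 active = normalized viability below 100% at a tested concentration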); conditions: patient-derived ovarian cancer cells, CellTiter-Glo viability, 144 h, stronger effect = lower value
[11] = stronger effect = lower value, cell number ratio, induced over uninduced
[12] = measured here: relative caspase fold change +Dox/-Dox
[13] = measured here: total cells with miR-34 induction, stronger effect = lower value
[14] = measured here: total cells without miR-34 induction
[15] = MELAS cybrid survival, CellTiter-Glo 48 h, stronger effect = higher value
[16] = Rieske KO mouse fibroblast survival, CellTiter-Glo 72 h

CCC[C@H](NC(=O)[C@@H]1[C@H]2CCC[C@H]2CN1C(=O)[C@@H](NC(=O)[C@@H](NC(=O)c1cnccn1)C1CCCCC1)C(C)(C)C)C(=O)C(=O)NC1CC1
active: AC50 [5] 18.6 µM
inactive: outcome [1] | outcome [2] | outcome [3] | outcome [4] | outcome [6]

Cc1cc(O)c(-c2ccc([C@@H](C)CN)cc2)c2c1[nH]c(=O)c1sccc12
active: AC50 [1] 0.118 µM | AC50 [2] 0.148 µM | AC50 [3] 0.148 µM

Cc1cc(-c2cc(OC(=O)c3ccccc3)ccc2Cl)cc2nnc(Nc3ccc(OCCN4CCCC4)cc3)nc12
active: AC50 [1] 5.12 µM | AC50 [2] 7.23 µM | AC50 [3] 5.12 µM | AC50 [5] 5.12 µM

Nc1nc2cc(-c3ccc4ncc(C(=O)N5CCOCC5)n4c3)ccc2o1
active: AC50 [1] 18.6 µM | AC50 [2] 14.8 µM | AC50 [3] 9.34 µM | AC50 [5] 10.5 µM

O=C(/C=C\n1cnc(-c2cc(C(F)(F)F)cc(C(F)(F)F)c2)n1)N1CC(F)(F)C1
active: AC50 [1] 1.18 µM | AC50 [2] 2.63 µM | AC50 [3] 13.2 µM | AC50 [5] 9.34 µM

OC1CCC(Nc2ncc3nc(Nc4c(F)cc(F)cc4F)n([C@@H]4CCOC4)c3n2)CC1 (some centres undefined)
inactive: outcome [1] | outcome [2] | outcome [3] | outcome [4] | outcome [5] | outcome [6]

Cc1cc(-c2ccc(CC(=O)Nc3ccc(-c4cccnc4)cc3)cc2)ccn1
-0.153: z-score [8, 16]
inactive: outcome [1] | outcome [2] | outcome [3] | outcome [4] | outcome [5] | outcome [6] | fold change [7, 11] 0.957 | z-score [8, 15] -0.327
0.839: fold change [7, 12]
7810: cell count [7, 13]
8160: cell count [7, 14]

O=C(O)CCCCC(CCSCc1ccccc1)SCc1ccccc1 (centres undefined)
0.838: fold change [7, 12]
10600: cell count [7, 14]
0.614: z-score [8, 16]
inactive: outcome [1] | outcome [2] | outcome [3] | outcome [4] | outcome [5] | outcome [6] | fold change [7, 11] 0.896 | z-score [8, 15] -0.291
9470: cell count [7, 13]

CCCCOc1nc(N)c2c(n1)N(Cc1cccc(CN3CCCC3)c1)CC(=O)N2
inactive: outcome [1] | outcome [2] | outcome [3]

COc1cc(-c2nn(C3CCC(N4CCN(C(C)=O)CC4)CC3)c3ncnc(N)c23)ccc1NC(=O)c1cc2ccccc2n1C (centres undefined)
active: AC50 [1] 3.72 µM | AC50 [2] 7.42 µM | AC50 [3] 4.17 µM | AC50 [5] 7.42 µM
inactive: outcome [4] | outcome [6]

CN1CCN(c2cccc(Nc3nc4c(-c5ccc(S(C)(=O)=O)cc5)cccn4n3)c2)CC1
6470: cell count [7, 14]
active: AC50 [1] 16.6 µM | AC50 [2] 16.6 µM | AC50 [3] 11.8 µM | AC50 [4] 23.5 µM | AC50 [5] 20.9 µM | IC50 [6] 11.8 µM | viability ([10]; at 0.000305 µM, OCI-P5x cells, without rucaparib) 90.7% | viability ([10]; at 0.00122 µM, OCI-P5x cells, without rucaparib) 96.6% | viability ([10]; at 0.0781 µM, OCI-P5x cells, without rucaparib) 99.2% | viability ([10]; at 5 µM, OCI-P5x cells, with rucaparib 20 µM, 100% = cells with rucaparib alone) 45% | viability ([10]; at 5 µM, OCI-P5x cells, without rucaparib) 77.6%
0.00545: z-score [8, 16]
inactive: fold change [7, 11] 0.892 | plate-normalised HSF1 focus index [9] 0.914 | z-score [8, 15] -0.221 | viability ([10]; at 0.000305 µM, OCI-C5x cells, with rucaparib 10 µM, 100% = cells with rucaparib alone) 113% | viability ([10]; at 0.000305 µM, OCI-C5x cells, without rucaparib) 104% | viability ([10]; at 0.000305 µM, OCI-P5x cells, with rucaparib 20 µM, 100% = cells with rucaparib alone) 101% | viability ([10]; at 0.00122 µM, OCI-C5x cells, with rucaparib 10 µM, 100% = cells with rucaparib alone) 115% | viability ([10]; at 0.00122 µM, OCI-C5x cells, without rucaparib) 112% | viability ([10]; at 0.00122 µM, OCI-P5x cells, with rucaparib 20 µM, 100% = cells with rucaparib alone) 109% | viability ([10]; at 0.00488 µM, OCI-C5x cells, with rucaparib 10 µM, 100% = cells with rucaparib alone) 114% | viability ([10]; at 0.00488 µM, OCI-C5x cells, without rucaparib) 123% | viability ([10]; at 0.00488 µM, OCI-P5x cells, with rucaparib 20 µM, 100% = cells with rucaparib alone) 107% | viability ([10]; at 0.00488 µM, OCI-P5x cells, without rucaparib) 104% | viability ([10]; at 0.0195 µM, OCI-C5x cells, with rucaparib 10 µM, 100% = cells with rucaparib alone) 115% | viability ([10]; at 0.0195 µM, OCI-C5x cells, without rucaparib) 125% | viability ([10]; at 0.0195 µM, OCI-P5x cells, with rucaparib 20 µM, 100% = cells with rucaparib alone) 117% | viability ([10]; at 0.0195 µM, OCI-P5x cells, without rucaparib) 107% | viability ([10]; at 0.0781 µM, OCI-C5x cells, with rucaparib 10 µM, 100% = cells with rucaparib alone) 114% | viability ([10]; at 0.0781 µM, OCI-C5x cells, without rucaparib) 129% | viability ([10]; at 0.0781 µM, OCI-P5x cells, with rucaparib 20 µM, 100% = cells with rucaparib alone) 112% | viability ([10]; at 0.313 µM, OCI-C5x cells, with rucaparib 10 µM, 100% = cells with rucaparib alone) 113% | viability ([10]; at 0.313 µM, OCI-C5x cells, without rucaparib) 128% | viability ([10]; at 0.313 µM, OCI-P5x cells, with rucaparib 20 µM, 100% = cells with rucaparib alone) 115% | viability ([10]; at 0.313 µM, OCI-P5x cells, without rucaparib) 111% | viability ([10]; at 1.25 µM, OCI-C5x cells, with rucaparib 10 µM, 100% = cells with rucaparib alone) 115% | viability ([10]; at 1.25 µM, OCI-C5x cells, without rucaparib) 138% | viability ([10]; at 1.25 µM, OCI-P5x cells, with rucaparib 20 µM, 100% = cells with rucaparib alone) 112% | viability ([10]; at 1.25 µM, OCI-P5x cells, without rucaparib) 111% | viability ([10]; at 5 µM, OCI-C5x cells, with rucaparib 10 µM, 100% = cells with rucaparib alone) 110% | viability ([10]; at 5 µM, OCI-C5x cells, without rucaparib) 206%
5770: cell count [7, 13]
0.496: fold change [7, 12]
6270: cell count [9]
-2.58: SSMD [9]

CCO[C@@H]1OC(=O)C[C@@H]1NC(=O)[C@@H]1CCCN1C(=O)[C@@H](NC(=O)c1ccc(N)c(Cl)c1)C(C)(C)C
inactive: outcome [2] | outcome [3] | outcome [4] | outcome [5] | outcome [6]
active: AC50 [1] 23.5 µM

COC1=C2C[C@H](C)C[C@H](OC)[C@H](O)[C@@H](C)/C=C(/C)[C@H](OC(N)=O)[C@@H](OC)/C=C\C=C(\C)C(=O)NC(=CC1=O)C2=O
active: AC50 [1] 0.235 µM | AC50 [2] 0.118 µM | AC50 [3] 0.417 µM

CCOc1ccc(Cc2cc([C@@H]3O[C@H](CO)[C@@H](O)[C@H](O)[C@H]3O)ccc2Cl)cc1
1.4: SSMD [9]
6780: cell count [9]
inactive: outcome [1] | outcome [2] | outcome [3] | outcome [4] | outcome [5] | outcome [6] | plate-normalised HSF1 focus index [9] 1.07

O=C(NO)c1cnc(N2C[C@H]3C[C@@H]2CN3c2cc(C(F)(F)F)ccn2)nc1
active: AC50 [1] 2.63 µM | AC50 [2] 1.18 µM | AC50 [3] 0.742 µM | AC50 [5] 1.48 µM
